Inconclusive results are not listed. Entries that show only a call come without a potency. Unmarked numbers belong to inactive results. Calls of active or inactive are those of the source. The call rests on the fitted dose curve.
Potency means the concentration at half of the fitted maximal effect.

The nature of the experiment: qHTS assay to identify small molecule agonists of H2AX - cell viability counter screen (AID 1224847). Further: nearly all actives have a fitted effect of over 30% in size. On activity change, negative = cytotoxicity: top concentration of the series differs between compounds. As to conditions: CHO-K1 viability, CellTiter-Glo luminescence, 3 h; series mostly up to 154 µM. The text has this: National Center for Advancing Translational Sciences [NCATS]
NIH Chemical Genomics Center [NCGC]
U.S. Environmental Protection Agency [EPA]
National Institutes of Environmental Health Sciences [NIEHS]
National Toxicology Program [NTP]
U.S. Food and Drug Administration [FDA]
HTRF phospho-H2AX (Ser139) assay (Cisbio Bioassays, US) enables the quantitative detection of the histone variant H2AX when phosphorylated on serine 139. When double-stranded DNA breaks, either by ionizing radiation or endogenous physiological processes, H2AX becomes phosphorylated at Ser139. This phospho-Ser139 serves as a sensitive biomarker for the detection of such breaks, localizing the site of DNA repair. So, HTRF phospho-H2AX Ser139 is a pertinent assay to study genome stability, the cell cycle, DNA repair, and it serves as a biomarker for cancer, and to understand aging. Wild type CHO-K1 cells were used to identify the inducers of Phospho-H2AX Ser 139 from the Tox21 compound collections. Also cytotoxicity of the Tox21 10K compound library against the CHO-K1 cell line was tested by measuring the cell viability using CellTiter-Glo assay (Promega, Madison, WI).
Tox21 Assay Protocol Summary:
The CHO-K1 cells suspended in culture medium containing 10% FBS were dispensed at 1000 cells/ 3 ul/well in 1536-well white wall/solid bottom plates (Greiner Bio-One North America, NC) using a Multidrop Combi (Thermo Fisher Scientific Inc., Waltham, MA). After the assay plates were incubated at 37C overnight, 23 nl of compounds at 15 concentrations (from 5-48 columns) or positive control (from 1 to 4 columns) were transferred to the assay plates using a Pintool station (Wako, San Diego, CA) into each well resulting in a final DMSO concentration of 0.76%. After 3hr incubation at 37C, 3 uL/well CellTiter-Glo luminescent cell viability reagent (Promega Corporation, Madison, WI) was added using a Flying Reagent Dispenser (FRD) (Aurora Discovery, CA). After incubation at room temperature for 30 min, the luminescence intensity was read using a ViewLux plate reader (PerkinElmer, Waltham, MA).
(qHTS replaces the single test concentration by a dilution series.)
Regarding `CCC(C)=O`, the Potency result was “inactive”.

As to `OC/C(Br)=C(\Br)CO`, the Potency result was “inactive”.

As for `CC1CC(O)CC(C)(C)C1` (stereo not given), the Potency result was “inactive”.

With `NC(=O)N(O)[C@@H]1COc2cc(OCc3ccccc3)ccc21`, the Potency result is “inactive”.

Consider `C/C=C/C=C/CCCCCCCO`, for which the Potency result was “inactive”.

Take `O=C(CCCCCCC(=O)Nc1ccccc1)NO`: the Potency result is “inactive”.

`C/C(=N/NC(=O)c1ccncc1)C(=O)O`: the Potency result is “inactive”.

On to `Cc1ccc(S)cc1`, for which the Potency result is “inactive”.

Turning to `CCCCCCCC/C=C\CCCCCCCC(=O)OC(CO)CO`, the Potency result was “inactive”.

For `c1cnc2c(n1)CCCC2`, the Potency result was “inactive”.

As for `CC(=O)Oc1ccc2c(c1)CC[C@@H]1[C@@H]2CC[C@]2(C)[C@@H](O)CC[C@@H]12`, the Potency result is “inactive”.

Regarding `COc1cc2c(N3CCN(C(=O)Nc4ccc(OC(C)C)cc4)CC3)ncnc2cc1OCCCN1CCCCC1`, the Potency result was “inactive”.

Consider `CCCCC/C(=C\c1ccccc1)CO`, for which the Potency was 112 µM (active).

For the molecule `CC1(C)C(=O)N(Br)C(=O)N1Cl`, the Potency result was “inactive”.

As to `OC(CCCN1CCCCC1)(c1ccccc1)c1ccccc1`, the Potency entry was “inactive”.

On to `COC(=O)[C@@H]1CC2=CC(=O)CC[C@]2(C)[C@@]23O[C@@H]2C[C@@]2(C)[C@@H](CC[C@@]24CCC(=O)O4)[C@H]13`, for which the Potency entry was “inactive”.

For `CC(C)C(=O)O`, the Potency result was “inactive”.

Consider `C[C@@H]1C[C@H]2[C@@H]3CCC4=CC(=O)C=C[C@]4(C)[C@@]3(F)[C@@H](O)C[C@]2(C)[C@H]1C(=O)CO`, for which the Potency result was “inactive”.

On to `CCC(=O)OC/C=C/c1ccccc1`, for which the Potency entry was “inactive”.

For `Nc1ccc(S(=O)(=O)O)cc1`, the Potency entry is “inactive”.

Take `O=C1OCCN1/N=C/c1ccc([N+](=O)[O-])o1`: the Potency entry is “inactive”.

Take `COCc1c(C(C)C)nc(C(C)C)c(/C=C/[C@@H](O)C[C@@H](O)CC(=O)O)c1-c1ccc(F)cc1`: the Potency result was “inactive”.

For the molecule `COCC(O)CO` (stereo not given), the Potency entry is “inactive”.

`C/C=C(\C)C(=O)OCCC(C)CCC=C(C)C` (stereo not given): the Potency result was “inactive”.

On to `CCC(C(=O)OCCN(CC)CC)c1ccccc1` (stereo not given), for which the Potency result was “inactive”.

For the molecule `COC(=O)CC(=O)C(C)(C)C`, the Potency result is “inactive”.

Regarding `CCCCCCOC(=O)CCCCCCCC(=O)OCCCCCC`, the Potency entry was “inactive”.

Turning to `CC(=O)OCC(=O)[C@@]12OC(C)(C)O[C@@H]1C[C@H]1[C@@H]3C[C@H](F)C4=CC(=O)C=C[C@]4(C)[C@@]3(F)[C@@H](O)C[C@@]12C`, the Potency entry is “inactive”.

As for `C=CC(C)=CCC=C(C)C`, the Potency entry was “inactive”.

As for `O=C(O)c1ccc(CO)o1`, the Potency result is “inactive”.

On to `CC(C)(C)C(=O)C(Oc1ccc(Cl)cc1)n1ccnc1` (stereo not given), for which the Potency result is “inactive”.

Take `CO/N=C1\CN(c2nc3c(cc2F)c(=O)c(C(=O)O)cn3C2CC2)CC1CN` (stereo not given): the Potency result was “inactive”.

Turning to `C[N+](C)(C)CCOC(N)=O`, the Potency result is “inactive”.

`CCCCC(=O)O[C@]1(C(=O)CO)CC[C@H]2[C@@H]3CCC4=CC(=O)CC[C@]4(C)[C@H]3[C@@H](O)C[C@@]21C`: the Potency result was “inactive”.

Turning to `NC(=O)Nc1ccc(Cl)cc1`, the Potency result was “inactive”.

`CCOC(=N)CC(=O)OCC`: the Potency result was “inactive”.

For the molecule `[O]=[Bi]`, the activity change, negative = cytotoxicity is 2.81% [at 14 µM].

As for `CCC(C)(C)C1CCC(O)CC1` (stereo not given), the Potency result was “inactive”.

Consider `O=C(CS)OCCOC(=O)CS`, for which the Potency result was “inactive”.

On to `COc1ccc([C@@H]2Sc3ccccc3NC(=O)[C@@H]2O)cc1`, for which the Potency entry was “inactive”.

The values above are taken from PubChem BioAssay (Tox21).
